This is a sample that favours compounds with a hit; in the whole collection about 3.4% have one here.
TEAD-YAP block: TEAD-YAP interaction inhibition; HEK-TIYL cells, TEAD-Gal4/YAP UAS-luciferase luminescence; inhibition, % at 9.12 µM; 640,000 tested, 1.4% active; in the data active means inhibition above about 32%;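 further: 0% = median of test compound wells and 100% = reference inhibitor wells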
MITF inh: inhibitors of human MITF; O75030; AlphaScreen MITF homodimerization, bead proximity signal; inhibition, % at 2.6 µM; 650,000 tested, 0.91% active; AID 1259374; in the data active means inhibition above about 50%;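 further: 0% = vehicle wells with protein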
FBW7 act: activators of human E3 ligase FBW7 | AlphaScreen FBW7–phospho-cyclin E peptide binding, activator screen | 650,000 tested, 0.13% active | normalized activity (activation), % at 26.1 µM | Q969H0; in the data active means normalized activity above about 1.9%;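 further: purified mutant Fbw7 with reduced substrate affinity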
Target sequence (Q969H0 whole entry, looked up): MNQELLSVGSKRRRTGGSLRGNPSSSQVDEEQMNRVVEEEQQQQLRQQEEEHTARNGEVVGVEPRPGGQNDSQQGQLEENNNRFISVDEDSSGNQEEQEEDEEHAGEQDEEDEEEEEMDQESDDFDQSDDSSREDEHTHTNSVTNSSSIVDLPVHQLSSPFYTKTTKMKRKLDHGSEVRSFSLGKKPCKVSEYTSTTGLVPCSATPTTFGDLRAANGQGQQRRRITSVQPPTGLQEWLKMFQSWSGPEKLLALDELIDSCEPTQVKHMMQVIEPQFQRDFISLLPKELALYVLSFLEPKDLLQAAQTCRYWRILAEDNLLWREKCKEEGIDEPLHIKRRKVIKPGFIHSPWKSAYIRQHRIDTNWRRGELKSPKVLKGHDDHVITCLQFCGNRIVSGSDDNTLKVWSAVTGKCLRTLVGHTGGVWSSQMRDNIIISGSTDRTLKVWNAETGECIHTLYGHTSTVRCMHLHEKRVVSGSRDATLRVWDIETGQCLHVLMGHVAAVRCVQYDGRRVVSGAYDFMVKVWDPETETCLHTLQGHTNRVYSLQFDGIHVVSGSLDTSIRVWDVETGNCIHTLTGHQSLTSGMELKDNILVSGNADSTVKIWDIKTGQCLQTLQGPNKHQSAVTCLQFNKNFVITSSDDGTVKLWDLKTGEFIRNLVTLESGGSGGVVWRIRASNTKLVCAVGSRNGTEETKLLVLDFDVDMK
GPR151 activ: human GPR151 activation. Q8TDV0. PathHunter beta-arrestin GPR151 cells, luminescence. activation, % at 11.2 µM. 650,000 tested, 1% active. AID 1508602; in the data active means activation above about 4.9%;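 further: 0% = median of compound wells and 100% = cells with positive control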
Starred values were filed as active, the others as inactive.

For COc1ccc(NC(=O)c2oc3ccccc3c2NC(=O)C(C)(C)C)cc1OC the results were TEAD-YAP block -8, MITF inh -6, FBW7 act 0 and GPR151 activ -1.
For O=C(Nc1cnc2cnc(-c3ccc(N4CCOCC4)cc3)cn12)C1CCOC1 (stereo unspecified) the results were TEAD-YAP block -18, MITF inh 6, FBW7 act 2.4* and GPR151 activ -1.
Cc1ccc(C(=O)Nc2cccc(O)c2)cc1 was read as TEAD-YAP block 82*, MITF inh 11, FBW7 act 0 and GPR151 activ -9.
Screening O=C(Nc1ccc(-c2nc3ccccc3s2)cc1)C(F)(F)F returned TEAD-YAP block 67*, MITF inh 0, FBW7 act 0 and GPR151 activ -7.
CCOc1ccccc1C1CC(=O)Nc2cc(C)c(C)cc21 (stereo unspecified) was read as TEAD-YAP block 41*, MITF inh -7, FBW7 act 0 and GPR151 activ -1.
For COc1ccc(CCNC(=O)CCC2(Cc3ccc4ccccc4c3)CCC(=O)N2)cc1 (stereo unspecified) the results were TEAD-YAP block 20, MITF inh 0, FBW7 act 0 and GPR151 activ 2.
For CCCNc1ccc2ncc(-c3cccc(NC(C)=O)c3)n2n1 the results were TEAD-YAP block 56*, MITF inh 6, FBW7 act 1 and GPR151 activ 1.
Screening CCCC(=O)Oc1c(Sc2ccccc2[N+](=O)[O-])c(C)nn1C(C)(C)C returned TEAD-YAP block 34*, MITF inh -14, FBW7 act 0 and GPR151 activ 1.
`Cc1ccc(C(=O)Nc2ccc(N(C)C)c3ccccc23)cc1` gave TEAD-YAP block -16, MITF inh 17, FBW7 act 0 and GPR151 activ -1.
Screening Cc1ccc2nc(-c3ccc(NC(=O)c4cc(I)ccc4Br)cc3)oc2c1 returned TEAD-YAP block -29, MITF inh 7, FBW7 act 0 and GPR151 activ -1.
Screening O=C(c1cc(COc2ccc3ncccc3c2)on1)N1CCC(O)CC1 returned TEAD-YAP block 3, MITF inh 7, FBW7 act 0 and GPR151 activ 0.
`CCOc1ccc(/C=C2\C(=O)NC(=S)N(CC)C2=O)c2ccccc12` gave TEAD-YAP block 8, MITF inh 14, FBW7 act 0 and GPR151 activ -2.
For COc1ccc(CCn2c(C)cc(C(=O)CSc3nc(N)cc(=O)[nH]3)c2C)cc1 the results were TEAD-YAP block 33*, MITF inh 7, FBW7 act 0 and GPR151 activ 0.
`COc1ccc(OCC(=O)Nc2ccc(-c3cc4ccccc4oc3=O)cc2)cc1` gave TEAD-YAP block 43*, MITF inh -8, FBW7 act 0 and GPR151 activ 0.
Cc1ccc([N+](=O)[O-])cc1N(CC(=O)Nc1cccc(C)c1C)S(C)(=O)=O was read as TEAD-YAP block -1, MITF inh 15, FBW7 act 0 and GPR151 activ 1.
Screening COc1ccc(O)c(/C=N/Nc2nnc(C)c(=O)[nH]2)c1 returned TEAD-YAP block 72*, MITF inh 79*, FBW7 act -1 and GPR151 activ -2.
Screening CCOC(=O)c1c(C)[nH]c(C(=O)N/N=C\c2ccccc2O)c1C returned TEAD-YAP block 35*, MITF inh -1, FBW7 act 0 and GPR151 activ 0.
Cc1ccc(OC(=O)c2ccccc2Cl)c(-n2nc3ccccc3n2)c1 was read as TEAD-YAP block -20, MITF inh 0, FBW7 act 7.6* and GPR151 activ -1.
Screening COCCNc1ccc2ncc(-c3cccc(CO)c3)n2n1 returned TEAD-YAP block 33*, MITF inh -17, FBW7 act 0 and GPR151 activ 0.
`OC(CN1C2=NCCCN2c2ccccc21)c1ccc2c(c1)OCO2` (stereo unspecified) gave TEAD-YAP block 3, MITF inh 5, FBW7 act 0 and GPR151 activ 0.
For Cc1ccc2nc(-c3ccc(OC(=O)c4ccc(Br)o4)cc3)sc2c1 the results were TEAD-YAP block 65*, MITF inh 8, FBW7 act 0 and GPR151 activ 1.
`Cc1[nH]cnc1CN1CCCC(C(=O)c2ccc(Oc3ccccc3)cc2)C1` (stereo unspecified) gave TEAD-YAP block 33*, MITF inh 9, FBW7 act 0 and GPR151 activ 1.
`CCOc1cc(CN2CCN(Cc3ccc4c(c3)OCO4)CC2)ccc1OC` gave TEAD-YAP block 3, MITF inh 31, FBW7 act 0 and GPR151 activ 3.
Screening Cc1nnc(SCC(=O)Nc2ccc3ccccc3c2)s1 returned TEAD-YAP block 10, MITF inh 15, FBW7 act 2.0* and GPR151 activ -1.
Nc1c(C(=O)Nc2ccccc2)sc2nc3c(cc12)C(=O)CCC3 was read as TEAD-YAP block 32*, MITF inh -4, FBW7 act 0 and GPR151 activ -2.
`O=S(=O)(c1ccc(-c2csc(N/N=C/c3cccs3)n2)cc1)N1CCCC1` gave TEAD-YAP block 51*, MITF inh 7, FBW7 act 1 and GPR151 activ -1.
For COc1cccc(C(=O)NC(c2ccco2)c2cc(Cl)c3cccnc3c2O)c1 (stereo unspecified) the results were TEAD-YAP block 79*, MITF inh 25, FBW7 act 0 and GPR151 activ 0.
Cc1ncn(-c2ccc(Nc3ncc4cccc(-c5cnn(CC6CC6)c5)c4n3)cc2)n1 was read as TEAD-YAP block 49*, MITF inh 11, FBW7 act 0 and GPR151 activ 0.
For N#Cc1cc(-c2ccnc(Nc3ccc(CN4CCCCC4)cc3)n2)cc(N2CCOCC2)c1 the results were TEAD-YAP block 36*, MITF inh 1, FBW7 act 0 and GPR151 activ 0.
O=C1C=CC2=C3c4cc(O)c(O)cc4CC3(O)COC2=C1O (stereo unspecified) was read as TEAD-YAP block -16, MITF inh 92*, FBW7 act 0 and GPR151 activ -1.
`CC1(C)CC2(C)OC(=O)C(Cc3ccc(O)cc3)N2C(=S)N1` (stereo unspecified) gave TEAD-YAP block 5, MITF inh 6, FBW7 act 0 and GPR151 activ -1.
`CC(=O)NC(=S)Nc1ccc(Br)c(C)n1` gave TEAD-YAP block -40, MITF inh 9, FBW7 act 0 and GPR151 activ -3.
For CCOc1ccc(-c2cc(C(=O)N/N=C/c3ccccn3)[nH]n2)cc1 the results were TEAD-YAP block 34*, MITF inh 21, FBW7 act 0 and GPR151 activ 1.
Cc1ccc2nc(C(F)(F)F)c(C#N)c(N)c2c1 was read as TEAD-YAP block 45*, MITF inh -10, FBW7 act 0 and GPR151 activ -1.
`CC(=O)c1cccc(-c2nc(NCCO)c3ncn(-c4ccsc4)c3n2)c1` gave TEAD-YAP block 49*, MITF inh 19, FBW7 act 0 and GPR151 activ -2.
`S=C(NCc1ccc(Cl)cc1)Nc1ccncc1` gave TEAD-YAP block 44*, MITF inh 9, FBW7 act 0 and GPR151 activ 1.
